Records with an inconclusive call do not appear. The source holds several records for some structures; these can differ, active in one and inactive in another. Calls of active or inactive are those of the source. Unless noted, calls follow the shape of the dose curve; as a rule, active = well fitted curve in the direction sought with a large enough effect; inconclusive = small, poorly fitted or top-dose-only effect, or another doubt; inactive = no such curve, though single readings can be large; an effect the other way counts as inactive or inconclusive.
Experiments:
[1] = High Content Imaging Cell-Based qHTS for Inhibitors of the mTORC1 Signaling Pathway in MEF (Tsc2-/-, p53-/-) Cells (AID 2666); conditions: at 38.3 µM (top of the series);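 also: percent of cells scored positive for phospho-rpS6 Ser235/236 immunostaining by imaging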
Procedure, shortened: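 Tsc2-/-, p53-/- MEFs (empty-vector stable) grown in DMEM + 10% FBS were exposed to compounds for 24 hrs at 37 degree Celsius, fixed, and stained with Alexa-488 anti-phospho-rpS6 Ser235/236 plus Hoechst. Imaging gave the percentage of positive cells per well.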

[2] = High Content Imaging Cell-Based qHTS for Inhibitors of the mTORC1 Signaling Pathway in MEF Cells (AID 2667); conditions: series mostly up to 38.3 µM;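 also: Tsc2-/- p53-/- MEFs stably re-expressing wild-type Tsc2 exposed 24 h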
Procedure, shortened: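 Tsc2-/-, p53-/- MEFs stably re-expressing WT Tsc2, grown in DMEM + 10% FBS, were treated with compounds for 24 hrs at 37 degree Celsius, fixed, and stained with Alexa-488 phospho-rpS6 Ser235/236 antibody plus Hoechst; results given as % positive cells.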

[3] = Cytometry Cell-Based qHTS for Inhibitors of the mTORC1 Signaling Pathway in MEF cells (AID 2668); conditions: mTORC1 pathway readout; series mostly up to 38.3 µM;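 also: Tsc2-/- p53-/- mouse embryonic fibroblasts stably re-expressing wild-type Tsc2; percent cells positive for phospho-rpS6 Ser235/236 relative to propidium iodide stain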
Procedure, shortened: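 In MEFs grown in DMEM + 10% FBS, a 24 hrs compound exposure preceded imaging of phospho-rpS6 Ser235/236 by laser-scanning cytometry.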

[4] = Validation screen for small molecules that induce DNA re-replication in MCF 10A normal breast cells (AID 463097); conditions: MCF 10A cells, DNA re-replication phenotype imaging; series mostly up to 46.1 µM; also: nearly all actives have a fitted effect of over 60% in size; also: potency is read from the fitted curve at half-maximal effect
Procedure, shortened: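 Following 48 hr compound incubation (37 C, 5% CO2), MCF 10A cells receive Hoechst for 40 min at 37 C. Nuclei are then scanned (excitation 405 nm, emission 500-530 nm) for total fluorescence intensity.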

[5] = target: Tumor susceptibility gene 101 protein (Homo sapiens) (UniProt Q99816); assay: qHTS Validation Assay for Iinhibitors of HIV-1 Budding by Blocking the Interaction of PTAP/TSG101 (AID 485342; calls by dose curve); conditions: TSG101-PTAP binding, fluorescence polarization, 4-point titration; series mostly up to 115 µM
Tumor susceptibility gene 101 protein (Homo sapiens), sequence (Q99816 whole entry, looked up, the tested form may be a part): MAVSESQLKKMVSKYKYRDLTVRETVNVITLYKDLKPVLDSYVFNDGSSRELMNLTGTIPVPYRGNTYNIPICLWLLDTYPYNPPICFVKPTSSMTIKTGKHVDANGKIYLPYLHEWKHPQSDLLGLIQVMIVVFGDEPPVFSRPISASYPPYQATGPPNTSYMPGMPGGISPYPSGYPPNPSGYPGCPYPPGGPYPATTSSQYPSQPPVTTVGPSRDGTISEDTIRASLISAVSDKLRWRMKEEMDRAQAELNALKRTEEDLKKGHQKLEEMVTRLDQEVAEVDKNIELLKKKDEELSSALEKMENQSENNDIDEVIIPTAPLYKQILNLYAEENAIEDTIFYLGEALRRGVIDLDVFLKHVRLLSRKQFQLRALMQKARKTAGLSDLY
Procedure, shortened: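 Compound wells held the Tsg101 binding domain (10 uM) and a FITC-conjugated PTAP peptide (50 nM) in buffer at pH 7.5 containing 0.15 M NaCl and 0.01% Tween 20; polarization was recorded after 20 min, r.t.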

[6] = qHTS Validation Assay to Find Inhibitors of Chronic Active B-Cell Receptor Signaling (AID 485345; active = well fitted curve in the direction sought with a large enough effect in the main read-out, with a control signal flat, not every such curve was filed as active); conditions: ABC-DLBCL cells, chronic BCR signaling reporter, CBG luciferase; series mostly up to 46.1 µM
Procedure, shortened: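 Read-out: ratio of filter-corrected green (IkappaBalpha fusion) to red (native) luciferase signal in doxycycline-induced TMD8 cells after 4 h at 37C. Titration spanned 46 uM–3 nM; Data were normalised to basal cells and 10 uM MG-132 wells.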

[7] = target: Beta-2 adrenergic receptor (Homo sapiens) (UniProt P07550); assay: qHTS validation assay of beta-arrestin-biased ligands of beta2-adrenergic receptor (AID 485366); conditions: cell-based beta-arrestin recruitment to ADRB2, qHTS; series mostly up to 46.1 µM
Beta-2 adrenergic receptor (Homo sapiens), sequence (P07550 whole entry, looked up): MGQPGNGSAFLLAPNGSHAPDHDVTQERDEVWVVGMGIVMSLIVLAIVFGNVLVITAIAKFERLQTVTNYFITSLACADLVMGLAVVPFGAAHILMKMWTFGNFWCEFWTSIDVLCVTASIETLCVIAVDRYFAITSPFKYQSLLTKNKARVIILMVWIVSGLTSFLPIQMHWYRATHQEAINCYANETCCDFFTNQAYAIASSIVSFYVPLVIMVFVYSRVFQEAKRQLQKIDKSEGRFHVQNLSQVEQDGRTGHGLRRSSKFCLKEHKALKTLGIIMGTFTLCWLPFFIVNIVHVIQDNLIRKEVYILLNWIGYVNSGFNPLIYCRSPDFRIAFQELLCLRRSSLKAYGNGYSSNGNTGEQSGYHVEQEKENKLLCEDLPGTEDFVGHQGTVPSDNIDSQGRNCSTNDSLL
Procedure, shortened: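 Agonist activity is measured as luciferase luminescence downstream of beta-arrestin recruitment to recombinant beta2-AR in Tango cells. Exposure lasts 18 hr at 37 degrees C, and curves are categorized by r2, response size and activity.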

[8] = Quantitative high throughput screen for delayed death inhibitors of the malarial parasite plastid, 96 hour incubation (AID 488745); conditions: Plasmodium falciparum growth; series mostly up to 28.7 µM; also: nearly all actives have a fitted effect of over 70% in size; also: potency is read from the fitted curve at half-maximal effect
Procedure, shortened: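 Luciferase-expressing P. falciparum, infected RBCs 2% Hct/0.1% parasitemia (final); 96 h cpd exposure, 37 C, 5% CO2; RPMI 1640 + 0.5% Albumax, bicarbonate, gentamycin. Readout: luminescence loss = growth inhibition.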

[9] = Quantitative high throughput screen for delayed death inhibitors of the malarial parasite plastid, 48 hour incubation (AID 488752); conditions: Plasmodium falciparum growth; series mostly up to 28.7 µM; also: nearly all actives have a fitted effect of over 65% in size; also: potency is read from the fitted curve at half-maximal effect
Procedure, shortened: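 Luciferase-expressing P. falciparum in RBCs, 2% Hct, 0.1% parasitemia final; RPMI 1640 + 0.5% Albumax; 48 h, 37 C, 5% CO2; luminescence readout, signal drop = growth inhibition.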

[10] = target: Thioredoxin reductase 1, cytoplasmic (Rattus norvegicus) (UniProt O89049); assay: qHTS Assay for Substrates of Mammalian Selenoprotein Thioredoxin Reductase 1 (TrxR1) (AID 488772); conditions: purified TrxR1, NADPH consumption substrate assay; series mostly up to 57.1 µM;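 also: a drop in NADPH fluorescence below the no-compound background marks a TrxR1 substrate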
Thioredoxin reductase 1, cytoplasmic (Rattus norvegicus), sequence (O89049 whole entry, looked up): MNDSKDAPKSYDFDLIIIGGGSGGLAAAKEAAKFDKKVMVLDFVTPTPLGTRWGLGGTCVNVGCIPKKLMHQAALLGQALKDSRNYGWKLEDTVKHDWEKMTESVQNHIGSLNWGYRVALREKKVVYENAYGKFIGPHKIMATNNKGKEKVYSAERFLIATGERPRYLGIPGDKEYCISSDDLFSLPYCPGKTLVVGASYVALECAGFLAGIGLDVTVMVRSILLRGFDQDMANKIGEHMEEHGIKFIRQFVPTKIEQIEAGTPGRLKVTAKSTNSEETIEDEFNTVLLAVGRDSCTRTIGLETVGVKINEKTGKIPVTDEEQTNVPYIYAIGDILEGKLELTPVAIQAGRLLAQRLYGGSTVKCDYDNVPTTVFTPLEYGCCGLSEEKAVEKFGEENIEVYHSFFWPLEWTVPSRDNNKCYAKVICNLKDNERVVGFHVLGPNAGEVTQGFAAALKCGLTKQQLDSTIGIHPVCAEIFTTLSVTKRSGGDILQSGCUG
Procedure, shortened: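 In this dual-purpose format, potential substrates are identified from the first fluorescence read after selenite addition, not from the 8-minute delta. Rat enzyme is preincubated with NADPH and then with compound at ~22 deg C.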

[11] = target: Flap endonuclease 1 (Homo sapiens) (UniProt P39748); assay: qHTS Validation Assay for the Inhibitors of Human Flap endonuclease 1 (FEN1) (AID 488816); conditions: FEN1 nuclease activity, fluorogenic DNA substrate; series mostly up to 57.1 µM
Flap endonuclease 1 (Homo sapiens), sequence (P39748 whole entry, looked up): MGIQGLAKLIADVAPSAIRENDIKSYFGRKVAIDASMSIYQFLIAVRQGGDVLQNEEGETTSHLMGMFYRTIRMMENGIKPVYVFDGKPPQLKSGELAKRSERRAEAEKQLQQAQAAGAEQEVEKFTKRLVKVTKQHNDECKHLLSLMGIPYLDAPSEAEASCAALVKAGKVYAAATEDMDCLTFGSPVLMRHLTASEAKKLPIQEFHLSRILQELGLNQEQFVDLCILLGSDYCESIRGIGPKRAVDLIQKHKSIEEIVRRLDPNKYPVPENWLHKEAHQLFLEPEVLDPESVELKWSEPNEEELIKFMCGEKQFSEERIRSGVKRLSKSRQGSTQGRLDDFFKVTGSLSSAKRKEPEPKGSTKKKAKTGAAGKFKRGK
Procedure, shortened: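 qHTS format: compounds and 10 nM FEN1 incubated 15 min at room temperature before adding 50 nM substrate. Cleavage followed by reads at 0 and 15 min; normalized data fitted to a four-parameter Hill curve.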

[12] = target: M-phase phosphoprotein 8 (Homo sapiens) (UniProt Q99549); assay: qHTS Validation Assay for Inhibitors for MPP8 Chromodomain Interactions with Methylated Histone Tails (AID 488949); conditions: AlphaScreen MPP8 binding to H3K9me3 peptide; series mostly up to 57.1 µM; also: nearly all actives have a fitted effect of over 55% in size; also: potency is read from the fitted curve at half-maximal effect
M-phase phosphoprotein 8 (Homo sapiens), sequence (Q99549 whole entry, looked up): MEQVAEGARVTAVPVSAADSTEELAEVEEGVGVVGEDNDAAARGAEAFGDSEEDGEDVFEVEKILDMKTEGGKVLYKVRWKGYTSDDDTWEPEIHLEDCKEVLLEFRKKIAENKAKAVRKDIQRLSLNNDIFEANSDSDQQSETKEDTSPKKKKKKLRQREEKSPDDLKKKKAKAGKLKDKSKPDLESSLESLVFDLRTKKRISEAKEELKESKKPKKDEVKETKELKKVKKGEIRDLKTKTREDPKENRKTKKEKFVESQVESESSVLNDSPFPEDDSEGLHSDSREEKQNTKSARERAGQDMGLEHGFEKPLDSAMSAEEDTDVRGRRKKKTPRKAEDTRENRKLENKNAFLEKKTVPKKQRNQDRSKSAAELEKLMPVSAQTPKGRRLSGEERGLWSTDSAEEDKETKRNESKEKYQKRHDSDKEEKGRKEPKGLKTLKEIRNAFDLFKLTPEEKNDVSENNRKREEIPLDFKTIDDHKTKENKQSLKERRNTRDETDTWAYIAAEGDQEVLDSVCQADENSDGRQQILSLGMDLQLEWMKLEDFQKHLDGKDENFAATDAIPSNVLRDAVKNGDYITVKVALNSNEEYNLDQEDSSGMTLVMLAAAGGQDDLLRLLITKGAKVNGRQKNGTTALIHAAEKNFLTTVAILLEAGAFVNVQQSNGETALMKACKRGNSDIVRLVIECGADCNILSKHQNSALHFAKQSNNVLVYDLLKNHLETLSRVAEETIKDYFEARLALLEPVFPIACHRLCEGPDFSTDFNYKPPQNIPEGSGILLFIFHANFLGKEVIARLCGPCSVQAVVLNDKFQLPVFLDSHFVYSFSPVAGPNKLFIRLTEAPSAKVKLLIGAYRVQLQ
Procedure, shortened: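 Chemiluminescent proximity assay: histidine-tag capture via nickel acceptor beads, biotin peptide via streptavidin donor beads. Protein and peptide each at 50 nM, pH 7.4, with 30 min incubations at room temperature for complex formation, compound exposure and bead binding.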

[13] = target: Chromobox protein homolog 1 (Homo sapiens) (UniProt P83916); assay: qHTS Validation Assay for Inhibitors of HP1-beta Chromodomain Interactions with Methylated Histone Tails (AID 488953); conditions: HP1-beta chromodomain / methylated histone peptide binding assay; series mostly up to 114 µM; also: nearly all actives have a fitted effect of over 50% in size; also: potency is read from the fitted curve at half-maximal effect
Chromobox protein homolog 1 (Homo sapiens), sequence (P83916 whole entry, looked up): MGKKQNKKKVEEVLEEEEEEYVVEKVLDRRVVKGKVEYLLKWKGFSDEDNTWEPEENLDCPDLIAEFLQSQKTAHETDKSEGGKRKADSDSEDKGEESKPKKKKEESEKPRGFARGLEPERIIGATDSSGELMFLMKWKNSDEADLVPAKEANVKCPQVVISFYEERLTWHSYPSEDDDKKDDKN
Procedure, shortened: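 AlphaScreen proximity readout: streptavidin donor and Ni-chelate acceptor beads, 10 ug/mL final, 30 min dark, RT. Complex of 50 nM HP1-beta and 50 nM b-H3(1-18)K9me3 formed 30 min, then compound-treated 30 min; PBS pH 7.4/0.01% Tween-20.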

[14] = target: Methanococcus maripaludis chaperonin (MmCpn) (UniProt Q6LX38); assay: High-Throughput Screening for Modulators of Cytosolic Chaperonin Activity: MmCpn Primary Screen (AID 488978); conditions: Purified MmCpn ATPase activity, ADP HTRF detection, 10 min; series mostly up to 76.9 µM
Methanococcus maripaludis chaperonin (MmCpn), sequence (Q6LX38 1-543): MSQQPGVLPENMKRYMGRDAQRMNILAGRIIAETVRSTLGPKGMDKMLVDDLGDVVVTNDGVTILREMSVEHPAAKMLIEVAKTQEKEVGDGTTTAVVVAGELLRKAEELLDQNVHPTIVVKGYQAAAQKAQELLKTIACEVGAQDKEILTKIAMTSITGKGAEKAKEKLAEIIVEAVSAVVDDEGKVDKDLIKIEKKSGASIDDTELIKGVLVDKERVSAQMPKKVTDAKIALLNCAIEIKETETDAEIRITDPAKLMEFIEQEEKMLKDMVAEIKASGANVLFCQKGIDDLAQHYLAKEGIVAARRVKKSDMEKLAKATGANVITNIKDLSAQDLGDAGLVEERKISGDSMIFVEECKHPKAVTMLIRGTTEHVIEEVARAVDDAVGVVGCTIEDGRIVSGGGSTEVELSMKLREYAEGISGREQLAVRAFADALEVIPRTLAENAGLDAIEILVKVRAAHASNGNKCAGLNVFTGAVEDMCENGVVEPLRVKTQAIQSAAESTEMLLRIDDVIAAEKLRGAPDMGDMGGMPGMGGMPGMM
Procedure, shortened: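 HTRF readout (320 nm excitation, 590/665 nm emission) of ADP generated by 50 nM MmCpn hydrolysing 30 uM ATP during 10 min at 37C; compound preincubated 5 min RT.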

[15] = target: Transient receptor potential cation channel subfamily V member 1 (Homo sapiens) (UniProt Q8NER1); assay: HTS Assay for Compounds that Act as Enhancers of the Vanilloid Receptor 1 (AID 488979); conditions: TRPV1-expressing cells, enhancer of channel activity, stimulated with capsaicin at EC20; series mostly up to 41.7 µM
Procedure, shortened: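 Calcium influx kinetics via Fluo-8 (480/520 nm) in TRPV1-expressing cells, 2000/well cultured overnight at 35.5C. Compound-alone read 3 min (agonist phase), followed by EC20 capsaicin challenge for 2 min (enhancer phase).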

[16] = target: Thyrotropin receptor (Homo sapiens) (UniProt P16473); assay: qHTS Assay for Antagonists of the Thyroid Stimulating Hormone Receptor (AID 488980); conditions: TSHR-expressing cells, cAMP antagonist read-out; series mostly up to 57.5 µM
Thyrotropin receptor (Homo sapiens), sequence (P16473 whole entry, looked up): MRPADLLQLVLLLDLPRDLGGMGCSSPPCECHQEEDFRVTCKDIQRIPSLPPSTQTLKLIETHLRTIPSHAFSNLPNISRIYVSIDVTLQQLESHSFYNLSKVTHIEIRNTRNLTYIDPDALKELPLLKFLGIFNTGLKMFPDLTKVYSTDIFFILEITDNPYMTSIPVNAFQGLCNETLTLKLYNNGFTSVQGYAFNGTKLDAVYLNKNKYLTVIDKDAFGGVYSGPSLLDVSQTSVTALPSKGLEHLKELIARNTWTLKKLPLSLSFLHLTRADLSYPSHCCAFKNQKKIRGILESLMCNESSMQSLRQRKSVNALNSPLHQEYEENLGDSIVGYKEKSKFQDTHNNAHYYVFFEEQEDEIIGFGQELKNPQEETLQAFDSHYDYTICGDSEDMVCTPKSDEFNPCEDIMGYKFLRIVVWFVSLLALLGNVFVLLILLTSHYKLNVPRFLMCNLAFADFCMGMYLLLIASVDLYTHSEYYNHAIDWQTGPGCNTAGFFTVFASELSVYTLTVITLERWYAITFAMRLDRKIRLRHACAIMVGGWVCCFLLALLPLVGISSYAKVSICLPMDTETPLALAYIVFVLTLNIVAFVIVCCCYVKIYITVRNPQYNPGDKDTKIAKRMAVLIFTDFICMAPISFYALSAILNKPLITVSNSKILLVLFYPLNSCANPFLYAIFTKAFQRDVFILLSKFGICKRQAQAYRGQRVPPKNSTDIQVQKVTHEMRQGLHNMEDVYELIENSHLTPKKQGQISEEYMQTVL
Procedure, shortened: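 Inhibition of TSH-stimulated cAMP accumulation was quantified by homogeneous time-resolved FRET in TSHR-transfected HEK293 cells. Agonist: TSH, 4 nM final (EC80).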

[17] = target: D(1A) dopamine receptor (Homo sapiens) (UniProt P21728); assay: HTS Assay for Allosteric Agonists of the Human D1 Dopamine Receptor: Primary Screen for Agonists (AID 488981); conditions: Inducible HEK293 T-REx D1 cells, calcium-flux fluorescence, 180 s kinetic; series mostly up to 41.8 µM
D(1A) dopamine receptor (Homo sapiens), sequence (P21728 whole entry, looked up): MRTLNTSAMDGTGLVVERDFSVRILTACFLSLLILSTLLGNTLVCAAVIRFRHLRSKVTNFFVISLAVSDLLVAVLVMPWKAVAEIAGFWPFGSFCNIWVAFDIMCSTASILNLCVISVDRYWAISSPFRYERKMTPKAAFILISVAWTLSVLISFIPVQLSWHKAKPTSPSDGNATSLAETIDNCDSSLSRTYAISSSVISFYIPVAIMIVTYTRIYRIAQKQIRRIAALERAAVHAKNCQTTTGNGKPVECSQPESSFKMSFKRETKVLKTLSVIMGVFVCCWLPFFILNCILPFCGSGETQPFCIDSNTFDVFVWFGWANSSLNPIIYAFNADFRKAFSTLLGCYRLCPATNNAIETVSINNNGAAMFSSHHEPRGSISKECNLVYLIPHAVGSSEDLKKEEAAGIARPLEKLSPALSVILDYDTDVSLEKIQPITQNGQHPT
Procedure, shortened: (§1)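 Calcium flux in an inducible, force-coupled HEK293 Trex D1 line (overnight at 30 C): agonist mode is the 180 s kinetic read after compound; potentiator mode is the following 180 s read after dopamine at EC20.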

[18] = target: D(1A) dopamine receptor (Homo sapiens) (UniProt P21728); assay: HTS Assay for Allosteric Agonists of the Human D1 Dopamine Receptor: Primary Screen for Potentiators (AID 488982); conditions: HEK293 T-REx D1 inducible cells, calcium flux, kinetic fluorescence; series mostly up to 8.37 µM
Procedure, shortened: as §1

[19] = target: D(1A) dopamine receptor (Homo sapiens) (UniProt P21728); assay: HTS Assay for Allosteric Agonists of the Human D1 Dopamine Receptor: Primary Screen for Antagonists (AID 488983); conditions: D1 receptor cell assay, antagonist mode, qHTS titration; series mostly up to 41.8 µM;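 also: calcium flux response to an EC80 dopamine challenge measured with no-wash dye; nearly all actives have a fitted effect of over 65% in size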; also: potency is read from the fitted curve at half-maximal effect
Procedure, shortened: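 Calcium flux readout, no-wash dye, inducible HEK293 T-REx D1 line (force-coupled). Compound added after 10 s baseline, 180 s kinetic read; then dopamine at EC80, further 180 s read.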

[20] = target: ATP-dependent 6-phosphofructokinase (Trypanosoma brucei brucei) (UniProt O15648); assay: qHTS Validation Assay to Find Inhibitors of T. brucei phosphofructokinase (AID 485368); also: potency is read from the fitted curve at half-maximal effect; conditions: T. brucei PFK enzyme assay, qHTS 7-point titration; series mostly up to 57.5 µM
ATP-dependent 6-phosphofructokinase (Trypanosoma brucei brucei), sequence (O15648 whole entry, looked up): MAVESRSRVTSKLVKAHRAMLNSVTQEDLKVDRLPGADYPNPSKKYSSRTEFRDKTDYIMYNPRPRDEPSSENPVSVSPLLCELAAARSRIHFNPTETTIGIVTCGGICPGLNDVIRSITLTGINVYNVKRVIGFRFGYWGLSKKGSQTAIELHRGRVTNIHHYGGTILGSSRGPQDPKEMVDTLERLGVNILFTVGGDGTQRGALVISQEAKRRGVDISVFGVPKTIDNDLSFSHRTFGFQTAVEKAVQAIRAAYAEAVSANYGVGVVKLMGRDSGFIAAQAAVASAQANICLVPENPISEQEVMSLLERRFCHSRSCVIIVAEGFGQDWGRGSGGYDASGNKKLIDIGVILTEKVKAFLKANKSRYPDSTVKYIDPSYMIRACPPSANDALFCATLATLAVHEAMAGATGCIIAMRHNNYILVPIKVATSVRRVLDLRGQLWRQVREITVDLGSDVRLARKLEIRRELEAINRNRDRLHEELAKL
Procedure, shortened: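 Inhibition derived from concentration-response curves of luminescence, ranked by r2, response size and curve class; the underlying reaction used 1.25 nM PFK, 0.1 mM ATP and 0.5 mM F6P, 45 min, room temperature.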

Measured: Potency

C[N+](C)(C)CCO
not listed: [20]
inactive: all other assays above

Nc1ncnc2n[nH]c(Nc3ccc(F)cc3)c12
not listed: [3] | [4] | [8] | [9] | [15] | [16]
inactive: all other assays above

O=[N+]([O-])c1ccc(-c2nc(-c3ccc(F)cc3)c(-c3ccncc3)[nH]2)cc1
22.4 µM (active) and inactive: [12]
active: [4] 12.6 µM | [9] 10.4 µM | [13] 31.6 µM
not listed: [2] | [3] | [6] | [8] | [18]
inactive: all other assays above

COc1cccc2c1[C@@H]1CN(CCCCn3c(=O)[nH]c4c(sc5ncc(-c6ccccc6)nc54)c3=O)C[C@@H]1CO2
inactive: [5] | [7] | [10] | [11] | [14] | [15] | [16] | [17] | [18] | [19]
active: [12] 20 µM | [13] 22.4 µM

Cn1cnc2c(NCc3ccccc3)nc(NCCO)nc21
not listed: [8] | [9]
inactive: all other assays above

N[C@@H](Cn1ccc(=O)c(O)c1)C(=O)O
not listed: [4] | [8] | [9] | [15] | [16] | [20]
inactive: all other assays above

C[C@]12CCC(=O)C=C1CC[C@@H]1[C@@H]2[C@@H](O)C[C@@]2(C)[C@H]1CC[C@]2(O)C(=O)COC(=O)CCC(=O)O
inactive: [4] | [8] | [9] | [12] | [15] | [16]

CC(C)N(CCC(=O)c1ccc2ccccc2c1)Cc1ccccc1
28.2 µM (active) and inactive: [12]
active: [4] 3.55 µM | [20] 13.5 µM | [13] 44.7 µM
not listed: [2] | [3] | [6] | [15] | [19]
inactive: all other assays above

Brc1ccc([C@H]2CN3CCSC3=N2)cc1
active: [4] 7.08 µM
not listed: [13]
inactive: all other assays above

O=C1NC(c2cccc([N+](=O)[O-])c2)=CCN1c1ccccc1O
not listed: [8] | [20]
inactive: all other assays above

COC(=O)C1=CO[C@@H](O)[C@@H]2C(CO)=CC[C@H]12
not listed: [4] | [8] | [9] | [10] | [15] | [16]
inactive: all other assays above

CCN(CC)CCNC(=O)c1ccc(NS(C)(=O)=O)cc1
not listed: [4] | [8] | [9] | [15] | [16]
inactive: all other assays above

COc1ccccc1N1CCN(CCN2C(=O)CC3(CCCC3)CC2=O)CC1
not listed: [8]
inactive: all other assays above

Cc1nn(-c2ccccc2)c(C)c1/C=N/N1CCN(Cc2ccccc2)CC1
active: [13] 39.8 µM
not listed: [4] | [6] | [8] | [9] | [12] | [15] | [16]
inactive: all other assays above

Clc1ccc2c(c1)N=C(N1CCNCC1)c1ccccc1N2
active: [19] 0.562 µM
inactive: [1] | [5] | [7] | [20] | [10] | [11] | [12] | [13] | [14]

O=C1NC(=O)/C(=C/c2ccc3c(c2)OC(F)(F)O3)S1
not listed: [4] | [6] | [8] | [9] | [13] | [15] | [16]
inactive: all other assays above

NC(N)=NCCCCN=C(N)N
inactive: all assays above

CN(C)c1cc2c(Nc3ccc4c(cnn4Cc4ccccc4)c3)ncnc2cn1
active: [4] 3.16 µM | [8] 7.38 µM | [9] 4.65 µM
not listed: [3] | [6] | [11] | [13] | [20]
inactive: all other assays above
